PubChem BioAssay (Tox21)
Results filed as inconclusive are left out. A number with no mark means an inactive call. Calls of active or inactive are those of the source. Calls follow the shape of the dose curve; as a rule, active = well fitted cell-killing curve with a large enough effect in the repeat runs; inconclusive = weak or mixed curves, or effect the other way; inactive = flat fitted curve, though single readings scatter.

assay: cAMP Responsive Elements (CRE) small molecule agonists, cell-based qHTS assay: qHTS cell viability counter screen (AID 2060914); conditions: CRE-bla HEK293T viability, CellTiter-Glo luminescence, 5 h; series mostly up to 92.4 µM; activity change, negative = cytotoxicity: at the top concentration;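 also: viability read after 3 h of compound exposure; nearly all actives have a fitted effect of over 50% in size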
Excerpt: National Center for Advancing Translational Sciences [NCATS]
Division of Preclinical Innovation [DPI]
U.S. Environmental Protection Agency [EPA]
National Institutes of Environmental Health Sciences [NIEHS]
National Toxicology Program [NTP]
U.S. Food and Drug Administration [FDA]
CREB (cyclic-AMP Responsive Element Binding Protein) is a cellular transcription factor. It binds to certain DNA sequences called cAMP Responsive Elements (CRE) and regulates the transcription of the genes. […] This cell line can be used to find agonists/antagonists of the cyclic AMP signaling pathway. The activation of the report gene under culture conditions can be detected by fluorescence intensity. This cell line has been used to screen the Tox21 10K compound library to identify agonists that induce oxidative stress. The cytotoxicity of the Tox21 compound library against the CRE-bla cell line was tested in parallel by measuring the cell viability using CellTiter-Glo assay (Promega, Madison, WI) in the same wells.
Tox21 Assay Protocol Summary:
CRE-bla Hek 293T cells were suspended in assay medium (DMEM containing 10% dialyzed FBS, 0.1 mM NEAA, 1 mM sodium pyruvate and 25 mM HEPES) and dispensed at 2,000 cells/5 uL /well into 1536-well black wall/clear bottom plates using a Multidrop Combi (ThermoFisher Scientific, Waltham, MA) dispenser. After the assay plates were incubated at 37 C/5% CO2 for 18 hrs, 23 nL of compounds dissolved in DMSO, positive controls or DMSO only was transferred to the assay plate by a pintool workstation (Kalypsys, San Diego, CA). After the plates were incubated at 37 C/5% CO2 for 3 hrs, 1 uL of LiveBLAzer B/G FRET substrate (Invitrogen, Carlsbad, CA) was added to each well using Bioraptr Flying Reagent Dispenser (FRD, Aurora Discovery, San Diego, CA). The plates were incubated at room temperature for 2 h, then fluorescence intensities were measured using an Envision plate reader (PerkinElmer, Shelton, CT) at Excitation 405nm, Emission 460nm and 530nm. The % activity was determined from the ratio of 460nm/530nm. For cell viability readout that measures cytotoxicity, 4 uL /well of CellTiter-Glo reagent was added into the assay plates using Bioraptr FRD. After 30 min incubation at room temperature, the luminescence intensity in the assay plates was measured using a ViewLux (PerkinElmer, Shelton, CT) plate reader.
% is scaled to controls: 0 for no effect and ±100 for the full control effect.

Compound	activity change, negative = cytotoxicity	Potency
CN1CCC(Nc2ncc3ncnc(Nc4ccc(F)c(Cl)c4)c3n2)CC1	-4.94% [at 42.5 µM]	–
Cc1ccc(C(=O)Nc2ccc(S(=O)(=O)O)c3cc(S(=O)(=O)O)cc(S(=O)(=O)O)c23)cc1NC(=O)c1cccc(NC(=O)Nc2cccc(C(=O)Nc3cc(C(=O)Nc4ccc(S(=O)(=O)O)c5cc(S(=O)(=O)O)cc(S(=O)(=O)O)c45)ccc3C)c2)c1	-9.11% [at 42.5 µM]	–
CCCCC/C(C=O)=C\c1ccccc1	–	inactive
O=C1CCc2cc(OCCCCc3nnnn3C3CCCCC3)ccc2N1	-6.91% [at 42.5 µM]	–
Cn1c(=O)c2c(ncn2CC(O)CO)n(C)c1=O (stereo not given)	-7.17% [at 42.5 µM]	–
Cc1ccc(NC=O)c(C)c1	4.16%	–
COC(=O)CCCC(=O)O	-5.05%	–
C=C(C)C1CC=C(C)C(=O)C1 (stereo not given)	13%	–
C#CCN(C)Cc1ccccc1	–	inactive
[O]=[Mo](=[O])=[O]	-14.6% [at 18.9 µM]	–
Cc1ccccc1N=C(N)Nc1ccccc1C	-16.2%	–
O=C[C@H](O)[C@H](O)[C@H](O)CO	-12.1%	–
CC(C)CCCCCCN	2.41%	–
OC[C@H]1O[C@H](O[C@]2(CCl)O[C@H](CCl)[C@@H](O)[C@@H]2O)[C@H](O)[C@@H](O)[C@H]1Cl	–	inactive
O=C1c2ccccc2CCc2ccccc21	–	inactive
CCN(CC)c1cccc(O)c1	15.6%	–
FC(F)(F)C(Cl)Br (stereo not given)	–	inactive
CCn1cc(C(=O)O)c(=O)c2cc(F)c(N3CCNC(C)C3)c(F)c21 (stereo not given)	3.51% [at 42.5 µM]	–
C#CC(O)CCC (stereo not given)	-9.57%	–
Nc1cc(S(=O)(=O)O)ccc1O	-1.7%	–

Compound	activity change, negative = cytotoxicity	Potency
C=CC(C)(O)CCC=C(C)C (stereo not given)	–	inactive
CCc1ccccc1O	–	inactive
CCCCCCCCc1ccc(Nc2ccc(CCCCCCCC)cc2)cc1	1.72% [at 42.5 µM]	–
C/C(=N\O)c1ccc(OCC(=O)N2CCCCC2)cc1	-5.62% [at 42.5 µM]	–
CCCCCCCCCCCCCCCCCCN(C)C	-10.3% [at 42.5 µM]	–
Cc1ccsc1C(=CCCN1CCC[C@@H](C(=O)O)C1)c1sccc1C	4.1% [at 42.5 µM]	–
NS(=O)(=O)c1ccc(C(=O)O)cc1	-0.044% [at 42.5 µM]	–
[Cl][Nd]([Cl])[Cl]	6.08%	–
C/C=C/C(=O)C1=C(C)CCCC1(C)C	-2.56%	–
CC(CC=O)CC(C)(C)C (stereo not given)	0.937%	–
O=S(=O)(O)c1ccc2ccccc2c1	–	inactive
CCCCCCCCC=O	-1.93%	–
CCOC(=O)[C@H](CCc1ccccc1)N[C@@H](C)C(=O)N1[C@H](C(=O)O)C[C@@H]2CCC[C@@H]21	-2% [at 42.5 µM]	–
O=C(O)C1CCC(C(=O)O)CC1 (stereo not given)	2.69%	–
O=C(O)CNC(=O)c1ccc(CO)o1	2.79%	–
CCOc1ccccc1OCC1CNCCO1 (stereo not given)	9.29% [at 42.5 µM]	–
C1CCC2OC2C1 (stereo not given)	1.3%	–
O=C(O)c1snc(Cl)c1Cl	1.24%	–
CN1CCN(c2cc3c(nn2)Oc2ccccc2N3C)CC1	1.04% [at 18.9 µM]	–
CC(C)=CCC/C(C)=C/CC/C(C)=C/CO	-2.34%	–
